Source: PubChem BioAssay
KCNQ2 enhance: KCNQ2 (rat) channel potentiation | O88943 | AID 2239 | actives 0.54% (n = 310,000) | CHO-K1 KCNQ2, FluxOR thallium flux fluorescence; stronger effect = higher value | B-score at 10 µM;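 active = fluorescence ratio B-score at least 3 SD of library B-scores, with initial fluorescence B-score within 3 of them, cut at about 5.3 in these data; same plate scores as AID 2156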;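 note: B-score of peak minus minimum over baseline fluorescence ratio after K+ and Tl+ stimulus; positive B-score means potentiation of KCNQ2 with more thallium influx and brighter signal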
KCNQ2 inh: KCNQ2 (rat) channel inhibition; B-score at 10 µM; actives 1.1% (n = 310,000); CHO-K1 KCNQ2, FluxOR thallium flux, 20 min; stronger effect = lower value;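 active = fluorescence ratio B-score at most minus 3 library SDs, with starting brightness B-score within 2 library SDs, cut at about -5.5 in these data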
Kir21 confirm: confirmation of mouse Kir2.1 potassium channel inhibitors | Kir2.1-expressing cells, FluxOR thallium flux fluorescence; stronger effect = lower value | AID 2032 | actives 41% (n = 2,300) | shares compounds with KCNQ2 enhance | Tl flux remaining, % of negative control (stronger effect = lower value), % at 10 µM;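 active = Primary-screen hit whose thallium flux fell at least 3 control SD below untreated wells in both duplicates, with normal baseline fluorescence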;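 note: 0% = blank wells without stimulus and 100% = stimulated no-compound controls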
HEK293 Tl flux: counter-screen for Kir2.1 inhibitors: effect in parental HEK293 cells; shares compounds with KCNQ2 enhance; FluxOR signal as % of negative control (100 = no effect), % at 10 µM; AID 2105; FluxOR thallium flux fluorescence; 0% = unstimulated blank wells; actives 19% (n = 2,300);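 active = dye signal at least 3 control SD above or below untreated wells in both duplicates, raw fluorescence within 3, either direction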;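 note: percent is based on the flux ratio of peak minus minimum fluorescence over baseline F0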
CHO-K1 Tl ctr: counter-screen for KCNQ2 potentiators: effect in parental CHO-K1 cells. shares compounds with KCNQ2 enhance. FluxOR thallium flux fluorescence; zero = vehicle mean+3SD, 100% = vehicle-minus-blank window. activity increase over 3SD of controls, % at 10 µM. actives 43% (n = 1,200);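 active = signal rise of at least 3 SD above the untreated control mean, in both duplicate wells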;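 note: counter screen of KCNQ2 potentiator hits so any rise reflects channel-independent effects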
KCNQ1 pot spec: selectivity of KCNQ2 potentiators: effect on human KCNQ1; CHO KCNQ1 stable, FluxOR thallium flux fluorescence; beyond 3SD, as % of vehicle-control signal; actives 28% (n = 1,200); shares compounds with KCNQ2 enhance; AID 2283; activation over 3SD threshold, % at 10 µM;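 active = fluorescence ratio rise of at least 3 SD of vehicle wells above their mean, in both replicate wells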;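 note: 0% = vehicle mean plus 3 SD and 100% = vehicle minus unstimulated blank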
KCNQ2 pot conf: rat KCNQ2 channel potentiator confirmation | shares compounds with KCNQ2 enhance | CHO-KCNQ2 cells, FluxOR thallium flux fluorescence | potentiation, less the hit threshold, % at 10 µM | actives 68% (n = 1,200) | AID 2287;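 active = fluorescence ratio rising 3 SD or more over the vehicle control mean in both replicates, plus primary screen hit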;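 note: peak minus minimum thallium fluorescence divided by baseline after K/Tl stimulus; 0% = vehicle mean plus 3 SD and 100% = vehicle minus unstimulated blank difference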
Kir2-1 sel: mouse Kir2.1 off-target activity of KCNQ2 potentiators; shares compounds with KCNQ2 enhance; HEK293 Kir2.1, FluxOR thallium flux fluorescence; activity over 3SD threshold, % at 10 µM; actives 2% (n = 1,200); AID 2345;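 active = fluorescence ratio rise of at least 3 SD above the vehicle-control mean, seen in both replicates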;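 note: 0% = vehicle mean plus 3 SD and 100% = vehicle minus no-stimulus blank window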
KCNQ2 W236L pot: potentiates the retigabine-insensitive rat KCNQ2 W236L mutant channel; shares compounds with KCNQ2 enhance; CHO KCNQ2-W236L, automated patch clamp current; current increase over 3SD of negative controls (%), stronger effect = higher value, % at 25 µM; actives 10% (n = 940);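 active = current increase at least 3 SD of the untreated controls above them in both duplicate recordings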
Target sequence (O88943 whole entry W236L, looked up): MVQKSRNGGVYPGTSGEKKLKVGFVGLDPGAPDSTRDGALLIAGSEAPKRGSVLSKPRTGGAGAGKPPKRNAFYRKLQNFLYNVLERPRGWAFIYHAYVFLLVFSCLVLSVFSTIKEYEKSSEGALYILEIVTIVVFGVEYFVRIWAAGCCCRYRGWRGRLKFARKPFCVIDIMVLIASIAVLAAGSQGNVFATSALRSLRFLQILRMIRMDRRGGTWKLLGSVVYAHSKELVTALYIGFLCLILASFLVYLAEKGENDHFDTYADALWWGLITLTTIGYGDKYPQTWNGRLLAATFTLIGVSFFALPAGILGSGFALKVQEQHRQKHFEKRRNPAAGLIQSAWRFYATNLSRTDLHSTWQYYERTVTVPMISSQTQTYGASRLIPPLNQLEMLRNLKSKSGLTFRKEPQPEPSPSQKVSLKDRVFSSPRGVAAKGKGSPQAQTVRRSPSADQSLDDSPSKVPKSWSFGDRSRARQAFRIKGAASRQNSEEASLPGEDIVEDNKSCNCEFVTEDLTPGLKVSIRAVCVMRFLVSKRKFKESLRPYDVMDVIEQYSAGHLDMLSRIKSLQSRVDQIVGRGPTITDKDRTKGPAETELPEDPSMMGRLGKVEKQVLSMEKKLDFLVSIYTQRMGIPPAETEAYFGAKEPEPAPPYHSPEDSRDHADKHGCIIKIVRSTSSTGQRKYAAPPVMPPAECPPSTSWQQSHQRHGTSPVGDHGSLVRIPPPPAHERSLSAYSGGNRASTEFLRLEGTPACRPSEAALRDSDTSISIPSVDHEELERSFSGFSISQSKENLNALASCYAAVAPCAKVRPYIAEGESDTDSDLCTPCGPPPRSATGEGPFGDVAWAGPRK
The depositor's hits bear a star. An excerpt weighted towards active compounds, which were near 1.6% of everything screened.

Results for CC(=O)c1cc2c(cc1NC(=O)CCn1cnnn1)OCO2 ?
KCNQ2 enhance: 1.4; KCNQ2 inh: inactive

Results for CN1CCN(CC(=O)N2c3ccccc3C(C)(c3ccccc3)CC2(C)C)CC1 (configuration not stated) ?
KCNQ2 inh: inactive; Kir21 confirm: 58%*; HEK293 Tl flux: inactive

Results for O=c1cc(-c2ccccc2)nc2c(-c3ccccc3)c(C(F)(F)F)[nH]n12 ?
KCNQ2 enhance: 23*; KCNQ2 inh: inactive; Kir21 confirm: inactive; HEK293 Tl flux: 366%*; CHO-K1 Tl ctr: 6.8*; KCNQ1 pot spec: -17; KCNQ2 pot conf: 94*; Kir2-1 sel: -29; KCNQ2 W236L pot: inactive

What do the screens show for `CCOc1ccc(C(C)NC(=S)NC2CCCCC2)cc1` (configuration not stated)?
KCNQ2 enhance: 5.4*; KCNQ2 inh: inactive; Kir21 confirm: inactive; HEK293 Tl flux: inactive; CHO-K1 Tl ctr: -15; KCNQ1 pot spec: 27*; KCNQ2 pot conf: 20*; Kir2-1 sel: -43; KCNQ2 W236L pot: inactive

How did C=CCn1c(COc2ccccc2)nnc1SCc1ccc(C#N)cc1 do in these assays?
KCNQ2 inh: inactive; Kir21 confirm: 45%*; HEK293 Tl flux: 69%*

Results for C/C(N)=C(/C#N)C(=O)COC(=O)C1CCC(C(C)(C)C)CC1 (configuration not stated) ?
KCNQ2 enhance: 5.3; KCNQ2 inh: inactive; Kir21 confirm: 28%*; HEK293 Tl flux: inactive; CHO-K1 Tl ctr: 8.1*; KCNQ1 pot spec: -36; KCNQ2 pot conf: 7.8*; Kir2-1 sel: -102; KCNQ2 W236L pot: inactive

How did Oc1ccc(Nc2nc(-c3ccc4ccccc4c3)cs2)cc1 do in these assays?
KCNQ2 inh: inactive

What do the screens show for `O=C(CCCC(=O)OCC(Cl)=C(Cl)Cl)Nc1cccc2ccccc12`?
KCNQ2 inh: inactive

How did Cc1cc(C)c(S(=O)(=O)Nc2cccc(/C=C/C(=O)O)c2)c(C)c1 do in these assays?
KCNQ2 enhance: 0.51; KCNQ2 inh: inactive

How did O=c1ccsn1Cc1ccccc1 do in these assays?
KCNQ2 enhance: 5.7*; KCNQ2 inh: inactive; CHO-K1 Tl ctr: -18; KCNQ1 pot spec: -17; KCNQ2 pot conf: -4; Kir2-1 sel: -63

What do the screens show for `COc1cc2nc(CN(C)Cc3ccc(C(C)(C)C)cc3)[nH]c(=O)c2cc1OC`?
KCNQ2 inh: inactive

How did COc1ccc(N2CCN(CNC(=O)c3ccccc3)CC2)cc1 do in these assays?
KCNQ2 inh: inactive

What do the screens show for `Cc1ccc(-n2nnnc2-c2cccs2)cc1[N+](=O)[O-]`?
KCNQ2 inh: inactive

How did O=C(Cc1ccsc1)Nc1ccc(S(=O)(=O)C(F)F)cc1 do in these assays?
KCNQ2 enhance: 0.33; KCNQ2 inh: inactive

Results for CCOC(=O)c1c(C)oc2ccc(O)c(CN(C)C)c12 ?
KCNQ2 enhance: 0.06; KCNQ2 inh: inactive

What do the screens show for `CC(C(=O)NCCCc1ccccc1)c1ccc([N+](=O)[O-])cc1` (configuration not stated)?
KCNQ2 enhance: 0.26; KCNQ2 inh: inactive

How did C=CC(=O)N(CCC)C(c1ccccc1)c1ccccc1OC (configuration not stated) do in these assays?
KCNQ2 inh: inactive

How did COc1ccccc1N1CCN(Cc2ccc(O)c3ncccc23)CC1 do in these assays?
KCNQ2 enhance: 6.5*; KCNQ2 inh: inactive; Kir21 confirm: inactive; HEK293 Tl flux: 126%*; CHO-K1 Tl ctr: -5; KCNQ1 pot spec: -22; KCNQ2 pot conf: 3.8*; Kir2-1 sel: -45; KCNQ2 W236L pot: inactive

How did CC1CCN(c2ccc([N+](=O)[O-])cc2C(=O)NCC2CCCO2)CC1 (configuration not stated) do in these assays?
KCNQ2 inh: inactive

Results for O=C(OCCOc1cccc(Cl)c1)C1CCN(S(=O)(=O)c2ccccc2)CC1 ?
KCNQ2 inh: inactive

How did O=C(NCC1CCN(Cc2ccc(F)cc2)CC1)C1CCCN(c2ncnc3c2nc2n3CCCCC2)C1 (configuration not stated) do in these assays?
KCNQ2 inh: inactive

Results for COc1cccc2sc(Nc3nnc(-c4ccccc4Cl)o3)nc12 ?
KCNQ2 enhance: 21*; KCNQ2 inh: inactive; Kir21 confirm: inactive; HEK293 Tl flux: 379%*; CHO-K1 Tl ctr: -5; KCNQ1 pot spec: -6; KCNQ2 pot conf: 38*; Kir2-1 sel: -21; KCNQ2 W236L pot: inactive

How did O=C(O)C(Cc1c[nH]c2ccccc12)NS(=O)(=O)c1ccc(Br)cc1 (configuration not stated) do in these assays?
KCNQ2 enhance: 1.2; KCNQ2 inh: inactive

What do the screens show for `CNCCCC1Sc2ccccc2Oc2ccccc21` (configuration not stated)?
KCNQ2 enhance: 0.13; KCNQ2 inh: inactive; Kir21 confirm: 40%*; HEK293 Tl flux: inactive

Results for COc1ccc(CCNC(=O)Cn2nnc(C(=O)Nc3cccc(C)c3C)c2N)cc1OC ?
KCNQ2 enhance: 1.2; KCNQ2 inh: inactive

Results for C=C[C@]1(C)C=C2CCC3[C@](C)(CCC[C@@]3(C)C(=O)O)C2CC1 (some centres not stated) ?
KCNQ2 inh: inactive

Results for Cc1c(C(=O)NC(C)C)c(-c2ccccc2)nn1-c1ccccc1 ?
KCNQ2 inh: inactive

How did Oc1c(Br)cc(Br)cc1C=Nc1cccc2ncccc12 do in these assays?
KCNQ2 enhance: 14*; KCNQ2 inh: inactive; Kir21 confirm: inactive; HEK293 Tl flux: inactive; CHO-K1 Tl ctr: -17; KCNQ1 pot spec: -18; KCNQ2 pot conf: -10; Kir2-1 sel: -23; KCNQ2 W236L pot: inactive

How did O=C(CSc1ccc(Br)cc1)NCC(c1cccs1)N1CCOCC1 (configuration not stated) do in these assays?
KCNQ2 enhance: 6.8*; KCNQ2 inh: inactive; CHO-K1 Tl ctr: -20; KCNQ1 pot spec: -4; KCNQ2 pot conf: 7.9*; Kir2-1 sel: -58; KCNQ2 W236L pot: inactive

How did Oc1c(Cl)cc(Cl)cc1CNn1cnnc1 do in these assays?
KCNQ2 inh: inactive

What do the screens show for `CCOc1ccc(NC(=O)CC2S/C(=N/N=C3CCCCCC3)NC2=O)cc1` (configuration not stated)?
KCNQ2 inh: inactive
